# Measured values from the OligoGym collection.
# Target: KBTBD12
# Assay: pooled miR-30 sensor sort-seq; sequence = guide strand
# Settings: shRNA
# Also: reference of the scale not given here.
row,Sequence,sensor-assay potency score (higher = more potent)
1,TGGTCATCTAGCTACAACCTAC,-1.11
2,TTCTTCATCAGGAAGATCCATC,-0.961
3,TTGTAGTGTCTTATTTACCCTA,-0.555

# Target: KCNAB2
# Assay: as above
# Settings: shRNA
row,Sequence,sensor-assay potency score (higher = more potent)
1,CAAAATACTATCAATCTCGTGG,-0.486
2,TGACAGTTTCGGAAGGACCTGT,0.657
3,TTTCAGACCTTCGATTATGTGC,-0.469
4,TTCCTGTAGATCATCCCGGGGG,-0.0548
5,TATCTTGTGGAACAGCTCCGGC,-1.17
6,TTGGTGGTGATGACGAGGCTGG,-0.706
7,TAGACTTCTGCTGTATCGAAGA,-0.756
8,TTCGATTATGTGCTTCCTGGAC,-0.692
9,TTTCTCACGCTGGAACATGTGG,-0.804
10,TTCTGCTGTATCGAAGAGGTTG,-0.594
11,AATACTATCAATCTCGTGGATA,-1.21
12,ATGATCTCCATGGAGCTCCAGC,-1.53

# Target: KCNB1
# Assay: as above
# Settings: shRNA
row,Sequence,sensor-assay potency score (higher = more potent)
1,TACTCGTTGTCGTCGAGGCTGT,-0.424
2,TACTTTGTCTTTCTTACCCATA,-1.04
3,TAGATCTCGTCGATGCCCCAGT,-0.693
4,TTTCTCAACCACAATGTCCATC,-0.571
5,TACATGTCTTCCAACTGCTGAA,-0.486
6,TTTTCTCCGATCTTGTCCCCGT,-0.234
7,TTGAACTTGGTGTCGTCCTCAT,0.219
8,TTCATCTGCTCTTTCTTCTGGT,0.512
9,TTAGTTTTCATGGAACTCTTGG,0.191
10,TTTGAACTTGGTGTCGTCCTCA,0.816
11,TAGAAGTTGAGGATGGAGGTGA,0.819

# Target: KCNC1
# Assay: as above
# Settings: shRNA
row,Sequence,sensor-assay potency score (higher = more potent)
1,TTTTCTTTGGTAGTTTCTGCTT,-0.644
2,AATTTCTAAAATTTCTTCCTGG,0.198
3,TTGCGTGCCATTGCGAACGTTC,-0.65
4,TTCTTTGGTAGTTTCTGCTTAG,-0.569
5,TAAGGAGTAATACATCCCGAAA,-1.65
6,TTCAGTTTGGAATCTGCTCTGT,0.183
7,TTTCTTTGGTAGTTTCTGCTTA,0.312
8,TTCTTGATGAACTCTACCTTGT,-0.835
9,TTGATGAACTCTACCTTGTTGG,0.0525
10,TAGTAGTTCAGGATGTGCGCGA,0.436
11,TACTTAGCAATGACAGGGCTTT,-0.252
12,ATGAACTCTACCTTGTTGGGGC,0.181
